# Screening data as filed in PubChem BioAssay.
# SIRT5 inh – SIRT5 desuccinylase inhibitors, primary screen, biochemical, fluorescence imaging, single point, set 5. NAD-dependent protein deacylase sirtuin-5, mitochondrial (Homo sapiens), Q9NXA8. Purified SirT5, succinyl-peptide AMC, trypsin-coupled fluorescence. inhibition, % at 15 µM. hit rate 1.1% among 330,000. AID 652115, 2013; in the data active = inhibition above about 15%
# ERAP1 inh – human ERAP1 aminopeptidase inhibitors, primary screen, biochemical, single point, plate reader; inhibition, % at 10.7 µM; AID 652197, 2013; Endoplasmic reticulum aminopeptidase 1 (Homo sapiens), Q9NZ08; recombinant ERAP1, Leu-AMC fluorescence, 60 min; hit rate 0.15% among 340,000;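 active = mean replicate inhibition of at least 30%, or all replicates individually reaching that 30% level; inactive = mean below 30% and not every replicate reaching it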;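 also: 0% = neutral control wells and 100% = L-leucinethiol positive control wells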
# FGF22 binding – binders of human FGF22 protein, primary screen, FGF22 synaptogenesis inhibitor project, biophysical, thermal shift, single point. Fibroblast growth factor 22 (Homo sapiens), Q9HCT0. AID 651658, 2012. activity (Tm shift, normalised), % at 9.99 µM. hit rate 1.5% among 340,000. recombinant FGF22 thermal shift, SYPRO orange fluorescence; percent of sucrose octasulfate shift, DMSO zero;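 active = mean Tm shift, scaled 0 neutral to 100 positive control, at about 1.3% or above, every replicate too, limit read from the data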
# CASP6 VEID inh – human caspase-6 inhibitors, primary screen, biochemical, VEID-R110 fluorescence, single point, set 2; P55212; purified caspase-6, Z-VEID-R110 cleavage fluorescence; inhibition, % at 12.5 µM; hit rate 0.53% among 350,000; AID 686996, 2013;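 active = mean inhibition across replicates at least about 35%, with every replicate also reaching that limit, limit read from the data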;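 also: 0% = median of neutral control wells and 100% = no fluorescence left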
# * = called active by the depositor; x = no result given. Only some compounds are listed: those with a hit (about 3.1% of all), similar ones and a draw of the others.
SMILES,SIRT5 inh,ERAP1 inh,FGF22 binding,CASP6 VEID inh
C/C(=N/NC(=O)c1ccncc1)C1=C(O)CC(C)(C)CC1=O,-2,-1,44*,1
COc1ccc(S(=O)(=O)N(C)C[C@H]2Oc3ccc(NS(=O)(=O)c4ccccc4)cc3CC(=O)N([C@H](C)CO)C[C@@H]2C)cc1,17*,1,0,-5
Cc1ccc(S(=O)(=O)/N=C2\C=C(NS(=O)(=O)c3ccccc3)C(=O)c3ccccc32)cc1,6,0,0,24
CC(C)CCNC(=O)COc1cccc2c1OC(C)(C)C2,2,3,43*,1
CC(=O)Nc1ccc2c(c1)C(=O)N(C)[C@H]1CC[C@H](CC(=O)Nc3ccc(C)cc3)O[C@@H]1CO2,x,x,0,x
COc1ccc2nc(N/C(N)=N/C(=S)Nc3ccccc3)nc(C)c2c1,-1,9,4.1*,-2
Cc1cc(Oc2ccc(=O)n(C)n2)nc(SCc2ccccc2)n1,-4,2,43*,16
COc1ccccc1N=C1SC(C(=O)Nc2cccc(Cl)c2Cl)C(N)=C1C(N)=O (stereo not given),21*,1,0,-2
Cc1ccccc1NC(=S)N(CCc1c(C)[nH]c2ccc(F)cc12)Cc1cccnc1,-3,-4,x,x
CC(C)NC(=O)C12CC3CC(C1)CC(C(=O)NC(C)C)(C3)C2,-3,1,44*,0
O=C(COC(=O)c1cccc(Br)c1)NCc1ccco1,-6,1,0,65*
COc1cc(/C=N/NC(=O)c2cccc([N+](=O)[O-])c2)ccc1OCc1ccccc1,-1,1,0,23
Cc1cc(C)cc(NC2=C(N)C(=O)c3ccccc3C2=O)c1,16*,1,x,30
COc1ccc([N+](=O)[O-])cc1NC(=O)CS(=O)(=O)c1ccc(C)cc1,-1,1,0,-1
S=C(NCc1ccco1)NCc1ccco1,x,10,0,52*
Cc1noc(C)c1NC(=O)Nc1ccc2c(c1)C(=O)N([C@H](C)CO)C[C@H](C)[C@@H](CN(C)C(=O)C1CCCCC1)OCCCC[C@H](C)O2,0,0,1,3
CC(C)NC(=O)C1C(c2ccc(C(F)(F)F)cc2)=Nc2ccccc2N1C(=O)c1ccco1 (stereo not given),x,44*,0,0
C[C@H]1CCCCO[C@H](CN(C)S(=O)(=O)c2cn(C)cn2)[C@@H](C)CN([C@@H](C)CO)C(=O)c2cc(NC(=O)CCC(F)(F)F)ccc2O1,-2,-1,0,-2
C[C@@H]1CN([C@H](C)CO)C(=O)Cc2cc(NS(=O)(=O)c3cccs3)ccc2O[C@@H]1CN(C)S(=O)(=O)c1ccc(Cl)cc1,4,3,0,-1
N#Cc1cccc(-c2ccc3c(c2)[C@@H]2[C@@H](CCN2Cc2ccncc2)[C@@H](CO)N3)c1,1,2,1,-2
Cc1[nH][nH]c(=O)c1C(c1ccc(-c2ccccc2C(=O)O)o1)c1c(C)[nH][nH]c1=O,6,-2,0,x
O=C1c2cccc([N+](=O)[O-])c2C(=O)N1c1cccnc1,20*,-4,0,-3
O=C(NCc1ccc(F)cc1)c1cc2n(n1)C(C(F)(F)F)CC(C1CC1)N2 (stereo not given),x,5,0,-9
O=C(NCC1CCCO1)C(c1ccc(F)cc1)N(Cc1ccc2c(c1)OCO2)C(=O)c1ccc(CN2CCOCC2)o1 (stereo not given),0,0,43*,0
CCc1ccc(NC(=O)c2nc(S(=O)(=O)Cc3ccccc3)ncc2Cl)cc1,-1,-3,0,0
CC(=O)c1cccc(NC(=O)CSc2n[nH]c(-c3ccncc3)n2)c1,-1,-4,1.7*,0
COCC#Cc1cnc2c(c1)C(=O)N([C@@H](C)CO)C[C@H](C)[C@@H](CN(C)S(=O)(=O)c1ccccc1)O2,-1,3,0,-1
Cc1ccc(S(=O)(=O)NCC[C@H]2CC[C@H](NC(=O)c3cnccn3)[C@@H](CO)O2)cc1,13,-3,0,-3
Cc1ccc(NC(=O)Nc2cccc([N+](=O)[O-])c2)nc1,-1,7,43*,0
COc1ccccc1NC(=O)COC(=O)c1[nH]c(=O)[nH]c(=O)c1N,17*,1,0,3
